Data as given in PubChem BioAssay AID1159580 (chemical genetic matrix, 2015).
Several values for one entry are separate records, joined by “and”; a condition that tells them apart may be missing. Equal entries are not always repeated. The whole screen tested about 5,500 compounds, of which about 2,000 (36%) were called active. Inconclusive results (about 18%) are left out. No stated cut-off is given here; in the data, active means normalized growth mostly below about 0.91 (no sharp cut-off); inconclusive means no clear call, values can overlap the other calls; inactive means mostly above about 0.92. This is one part of the list.

Assay: chemical genetic growth profiling, strain panel (AID 1159580);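 further: tested at 20 µM; growth read once vehicle control cultures reached saturation at 30 °C; 1 = growth at the plate median or of vehicle wells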
Conditions: S. cerevisiae deletion strains, growth OD

Measured: normalized growth

c1ccc2c(c1)CN1CCCC1=N2
inactive: locus YAL021C, strain ccr4, stronger effect = lower value 0.998 | locus YAL026C, strain drs2, stronger effect = lower value 1 | locus YAL030W, strain snc1, stronger effect = lower value 1 | locus YBL061C, strain skt5, stronger effect = lower value 0.999 | locus YBR009C, strain hhf1, stronger effect = lower value 0.987 | locus YBR023C, strain chs3, stronger effect = lower value 1 | locus YBR171W, strain sec66, stronger effect = lower value 1 | locus YBR229C, strain ROT2, stronger effect = lower value 1.01 | locus YBR231C, strain swc5, stronger effect = lower value 0.997 | locus YBR279W, strain paf1, stronger effect = lower value 0.996 | locus YCL011C, strain gbp2, stronger effect = lower value 1.01 | locus YCL016C, strain dcc1, stronger effect = lower value 0.997 | locus YCL029C, strain bik1, stronger effect = lower value 0.972 | locus YCL061C, strain MRC1, stronger effect = lower value 1.01 | locus YCL069W, strain vba3, stronger effect = lower value 1 | locus YCR088W, strain abp1, stronger effect = lower value 0.998 | locus YDL005C, strain med2, stronger effect = lower value 0.993 | locus YDL035C, strain GPR1, stronger effect = lower value 1.03 | locus YDL040C, strain nat1, stronger effect = lower value 1 | locus YDL074C, strain BRE1, stronger effect = lower value 1.01 | locus YDL101C, strain DUN1, stronger effect = lower value 0.99 | locus YDL134C, strain PPH21, stronger effect = lower value 1.01 | locus YDL185W, strain tfp1, stronger effect = lower value 0.971 | locus YDL192W, strain arf1, stronger effect = lower value 0.985 | locus YDR001C, strain nth1, stronger effect = lower value 0.992 | locus YDR069C, strain doa4, stronger effect = lower value 1 | locus YDR101C, strain arx1, stronger effect = lower value 0.978 | locus YDR137W, strain rgp1, stronger effect = lower value 1.01 | locus YDR150W, strain NUM1, stronger effect = lower value 0.998 | locus YDR159W, strain sac3, stronger effect = lower value 0.991 | locus YDR162C, strain NBP2, stronger effect = lower value 1.02 | locus YDR195W, strain ref2 0.968 | locus YDR297W, strain sur2, stronger effect = lower value 1 | locus YDR318W, strain mcm21, stronger effect = lower value 0.988 | locus YDR334W, strain swr1, stronger effect = lower value 0.999 | locus YDR335W, strain msn5, stronger effect = lower value 1.01 | locus YDR388W, stronger effect = lower value 0.989 | locus YDR392W, strain spt3, stronger effect = lower value 0.919 | locus YDR502C, strain sam2, stronger effect = lower value 0.988 | locus YEL003W, strain gim4, stronger effect = lower value 0.999 | locus YEL037C, strain rad23, stronger effect = lower value 0.999 | locus YEL061C, strain CIN8 (second series), stronger effect = lower value 0.996 | locus YEL061C, strain CIN8, stronger effect = lower value 1 | locus YER015W, strain faa2, stronger effect = lower value 0.998 | locus YER016W, strain bim1, stronger effect = lower value 1 | locus YER110C, stronger effect = lower value 0.967 | locus YER111C, strain swi4, stronger effect = lower value 1 | locus YER155C, strain BEM2 (second series), stronger effect = lower value 1 | locus YER155C, strain BEM2, stronger effect = lower value 0.993 | locus YER167W, strain BCK2, stronger effect = lower value 1 | locus YFR010W, strain ubp6, stronger effect = lower value 1 | locus YGL078C, strain dbp3, stronger effect = lower value 0.993 | locus YGL086W, strain mad1, stronger effect = lower value 0.967 | locus YGL167C, strain pmr1, stronger effect = lower value 0.995 | locus YGL173C, strain kem1, stronger effect = lower value 0.997 | locus YGL227W, strain vid30, stronger effect = lower value 0.993 | locus YGL240W, strain doc1, stronger effect = lower value 1.01 | locus YGL248W, strain PDE1, stronger effect = lower value 1 | locus YGL253W, strain hxk2, stronger effect = lower value 1 | locus YGR078C, strain PAC10, stronger effect = lower value 1.01 | locus YGR135W, strain pre9, stronger effect = lower value 0.998 | locus YGR229C, strain SMI1, stronger effect = lower value 1.03 | locus YGR252W, strain gcn5, stronger effect = lower value 1.1 | locus YHR013C, strain ard1, stronger effect = lower value 0.983 | locus YHR027C, strain rpn1, stronger effect = lower value 1.01 | locus YHR030C, strain SLT2, stronger effect = lower value 1.01 and 0.994 | locus YHR079C, strain IRE1 (second series), stronger effect = lower value 0.97 | locus YHR079C, strain IRE1, stronger effect = lower value 1.02 | locus YHR094C, strain hxt1, stronger effect = lower value 0.991 | locus YHR129C, strain ARP1, stronger effect = lower value 0.995 | locus YHR142W, strain chs7, stronger effect = lower value 1.01 | locus YHR200W, strain rpn10, stronger effect = lower value 0.979 | locus YIL066C, strain RNR3, stronger effect = lower value 1.01 | locus YIL073C, strain SPO22, stronger effect = lower value 0.906 | locus YIL125W, strain kgd1, stronger effect = lower value 0.989 | locus YIR030C, strain dcg1, stronger effect = lower value 0.985 | locus YJL092W, strain hpr5, stronger effect = lower value 0.995 | locus YJL095W, strain BCK1 (second series), stronger effect = lower value 1 | locus YJL095W, strain BCK1, stronger effect = lower value 1 and 0.988 | locus YJL115W, strain asf1, stronger effect = lower value 1 | locus YJL129C, strain trk1, stronger effect = lower value 1.01 | locus YJL134W, strain LCB3, stronger effect = lower value 1.01 | locus YJL154C, strain vps35, stronger effect = lower value 0.996 | locus YJL164C, strain tpk1, stronger effect = lower value 1.01 | locus YJL166W, strain qcr8, stronger effect = lower value 1 | locus YJL168C, strain set2, stronger effect = lower value 0.98 | locus YJL187C, strain SWE1 (second series), stronger effect = lower value 0.99 | locus YJL187C, strain SWE1, stronger effect = lower value 1 | locus YJR043C, strain POL32, stronger effect = lower value 1.06 | locus YJR066W, strain TOR1, stronger effect = lower value 0.989 | locus YKL009W, strain mrt4, stronger effect = lower value 0.955 | locus YKL068W, stronger effect = lower value 0.984 | locus YKL085W, strain MDH1 (second series), stronger effect = lower value 0.981 | locus YKL085W, strain MDH1, stronger effect = lower value 0.981 | locus YKL160W, strain elf1, stronger effect = lower value 1 | locus YKL190W, strain CNB1, stronger effect = lower value 1.01 | locus YKR001C, strain vps1, stronger effect = lower value 0.98 | locus YKR026C, strain gcn3, stronger effect = lower value 0.992 | locus YKR091W, strain srl3, stronger effect = lower value 0.994 | locus YLL001W, strain dnm1, stronger effect = lower value 0.988 | locus YLL026W, stronger effect = lower value 0.996 | locus YLL041C, strain sdh2, stronger effect = lower value 0.996 | locus YLR027C, strain aat2, stronger effect = lower value 1.01 | locus YLR039C, strain RIC1, stronger effect = lower value 1.01 | locus YLR058C, strain SHM2, stronger effect = lower value 1 | locus YLR102C, strain apc9, stronger effect = lower value 0.981 | locus YLR113W, strain HOG1, stronger effect = lower value 0.973 | locus YLR221C, strain rsa3, stronger effect = lower value 0.999 | locus YLR258W, strain gsy2, stronger effect = lower value 1 | locus YLR262C, strain YPT6 (second series), stronger effect = lower value 1.02 | locus YLR262C, strain YPT6, stronger effect = lower value 1.04 | locus YLR268W, strain sec22, stronger effect = lower value 0.951 | locus YLR320W, strain mms22, stronger effect = lower value 1.01 | locus YLR330W, strain CHS5, stronger effect = lower value 0.996 | locus YLR342W, strain FKS1 (second series), stronger effect = lower value 1.08 | locus YLR342W, strain FKS1, stronger effect = lower value 1.01 | locus YLR357W, strain rsc2, stronger effect = lower value 0.991 | locus YLR370C, strain arc18, stronger effect = lower value 1.01 | locus YLR371W, strain rom2, stronger effect = lower value 0.965 | locus YLR384C, strain iki3, stronger effect = lower value 0.988 | locus YLR418C, strain cdc73, stronger effect = lower value 1 | locus YML016C, strain PPZ1, stronger effect = lower value 1 | locus YML032C, strain rad52, stronger effect = lower value 1.01 | locus YML120C, strain ndi1, stronger effect = lower value 1.01 | locus YML124C, strain tub3, stronger effect = lower value 1 | locus YMR058W, strain fet3, stronger effect = lower value 1 | locus YMR078C, strain ctf18, stronger effect = lower value 0.959 | locus YMR125W, strain sto1, stronger effect = lower value 1.01 | locus YMR129W, stronger effect = lower value 0.976 | locus YMR205C, strain PFK2, stronger effect = lower value 0.99 | locus YMR223W, strain ubp8, stronger effect = lower value 0.992 | locus YMR231W, strain pep5, stronger effect = lower value 0.996 | locus YMR263W, strain SAP30, stronger effect = lower value 0.991 | locus YMR307W, strain GAS1, stronger effect = lower value 1.21 | locus YNL067W, strain RPL9B, stronger effect = lower value 0.979 | locus YNL071W, strain lat1, stronger effect = lower value 1.01 | locus YNL153C, strain GIM3, stronger effect = lower value 1 | locus YNL183C, strain NPR1, stronger effect = lower value 0.967 | locus YNL209W, strain ssb2, stronger effect = lower value 1 | locus YNL233W, strain BNI4, stronger effect = lower value 1 | locus YNL248C, strain rpa49, stronger effect = lower value 1.01 | locus YNL250W, strain rad50, stronger effect = lower value 0.937 | locus YNL271C, strain bni1, stronger effect = lower value 0.989 | locus YNL298W, strain CLA4, stronger effect = lower value 0.996 | locus YNL307C, strain MCK1, stronger effect = lower value 0.972 | locus YNL322C, strain KRE1 (second series), stronger effect = lower value 1 | locus YNR049C, strain mso1, stronger effect = lower value 1 | locus YNR052C, strain pop2, stronger effect = lower value 0.992 | locus YOL006C, strain TOP1, stronger effect = lower value 0.918 | locus YOL012C, strain htz1 0.782 | locus YOL147C, strain pex11, stronger effect = lower value 0.995 | locus YOR001W, strain rrp6, stronger effect = lower value 1 | locus YOR061W, strain CKA2, stronger effect = lower value 0.998 | locus YOR069W, strain VPS5, stronger effect = lower value 0.998 | locus YOR070C, strain gyp1, stronger effect = lower value 0.993 | locus YOR080W, strain dia2, stronger effect = lower value 0.992 | locus YOR083W, strain WHI5, stronger effect = lower value 1 | locus YOR106W, strain vam3, stronger effect = lower value 1.02 | locus YOR136W, strain idh2, stronger effect = lower value 0.976 | locus YOR144C, strain elg1, stronger effect = lower value 1.01 | locus YOR184W, strain ser1, stronger effect = lower value 0.992 | locus YOR231W, strain MKK1, stronger effect = lower value 1.02 | locus YOR265W, strain rbl2, stronger effect = lower value 1.01 | locus YOR270C, strain vph1, stronger effect = lower value 1.02 | locus YOR290C, strain snf2, stronger effect = lower value 0.955 | locus YOR316C, strain cot1, stronger effect = lower value 0.98 | locus YPL051W, strain arl3, stronger effect = lower value 1.01 | locus YPL055C, strain LGE1, stronger effect = lower value 1 | locus YPL078C, strain atp4, stronger effect = lower value 1.01 | locus YPL106C, strain sse1, stronger effect = lower value 1.02 | locus YPL240C, strain hsp82, stronger effect = lower value 0.992 | locus YPL256C, strain CLN2, stronger effect = lower value 1 | locus YPR119W, strain clb2, stronger effect = lower value 0.966 | locus YPR141C, strain kar3, stronger effect = lower value 0.969 | locus YPR163C, strain tif3, stronger effect = lower value 0.997 | locus YPR167C, strain met16, stronger effect = lower value 0.976 | strain wtn01, stronger effect = lower value 0.957
active: locus YBR021W, strain FUR4, stronger effect = lower value 1.19 [resistant]
